Measured values: PubChem BioAssay (NCI)
Compounds without any hit were thinned out: in the full panel of roughly 83,000, 20% have a hit.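 Single-concentration screen, 48 h exposure, 96-well plates. Endpoint: percent growth. Below 10 = active.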 Calls of active or inactive are those of the source.

Tests used:
Assay in all cases: NCI-60 one-dose screen, 48 h (100 = growth as untreated, 0 = no growth, -100 = all killed)
Conditions in all cases: 10 µM unless noted
SK-MEL-2 melanoma = test system: SK-MEL-2 melanoma
EKVX NSCLC = test system: EKVX NSCLC
SN12C renal = test system: SN12C renal
UO-31 renal = test system: UO-31 renal
TK-10 renal = test system: TK-10 renal
ACHN renal = test system: ACHN renal
CAKI-1 renal = test system: CAKI-1 renal
A498 renal = test system: A498 renal
CCRF-CEM leukemia = test system: CCRF-CEM leukemia
MOLT-4 leukemia = test system: MOLT-4 leukemia

Measured: growth

O=C(c1ccccc1)[C@@H](c1ccccc1)[C@]1(O)C(=O)Nc2ccccc21
inactive: SK-MEL-2 melanoma 96.9% | EKVX NSCLC 105% | SN12C renal 82.3% | UO-31 renal 76.1% | TK-10 renal 112% | ACHN renal 90.1% | CAKI-1 renal 84.6% | A498 renal 100% | CCRF-CEM leukemia 100% | MOLT-4 leukemia 102%

O=C1/C(=C/c2cccc(Br)c2)COc2ccc(O)c(O)c21
active: SK-MEL-2 melanoma -14.8% | SN12C renal -73.8% | UO-31 renal -100% | ACHN renal -92.8% | CAKI-1 renal -54.4% | CCRF-CEM leukemia 4.21% | MOLT-4 leukemia 2.59%
inactive: EKVX NSCLC 41.9% | TK-10 renal 12% | A498 renal 112%

O=C(/C=C/c1ccc([N+](=O)[O-])cc1)c1cccc(Nc2nc(Nc3ccccc3)nc(Nc3ccccc3)n2)c1
inactive: SK-MEL-2 melanoma 37.5% | EKVX NSCLC 65.1% | SN12C renal 89.1% | UO-31 renal 38.9% | TK-10 renal 66.3% | ACHN renal 80% | CAKI-1 renal 72.5% | A498 renal 70% | CCRF-CEM leukemia 46.2% | MOLT-4 leukemia 46.4%

O=C1/C(=C/c2ccc(Br)cc2)COc2ccc(O)cc21
active: CCRF-CEM leukemia 1.32%
inactive: SK-MEL-2 melanoma 107% | EKVX NSCLC 98.5% | SN12C renal 73.3% | UO-31 renal 47.9% | TK-10 renal 99.1% | ACHN renal 86.7% | CAKI-1 renal 80.1% | A498 renal 103% | MOLT-4 leukemia 16.6%

COc1cc2cc(Oc3ccc(NC(=O)Nc4ccc(Cl)c(Cl)c4)cc3)c(C)nc2cc1OCCN1CCCCC1
inactive: SK-MEL-2 melanoma 124% | EKVX NSCLC 99.8% | SN12C renal 101% | UO-31 renal 88.2% | TK-10 renal 133% | ACHN renal 106% | CAKI-1 renal 78% | A498 renal 86.8% | MOLT-4 leukemia 64.6%
active: CCRF-CEM leukemia 9.57%

C#CCOc1cccc(Nc2ncnc3c(NC(=O)CCl)cccc23)c1
inactive: SK-MEL-2 melanoma 36.5% | UO-31 renal 35.4% | TK-10 renal 63.7% | CAKI-1 renal 54.9% | A498 renal 101%
active: EKVX NSCLC -19.8% | SN12C renal 6.82% | ACHN renal -72.4% | CCRF-CEM leukemia -57.5% | MOLT-4 leukemia -12.7%

C[C@H]1c2ccccc2CN1CCCOc1cc2c(cc1OCC1CC1)C1(CCCC1)C(N)=N2
inactive: SK-MEL-2 melanoma 54% | EKVX NSCLC 72.8% | SN12C renal 67.6% | UO-31 renal 29.3% | TK-10 renal 92.7% | ACHN renal 69% | CAKI-1 renal 18.5% | A498 renal 32.5% | CCRF-CEM leukemia 54.6% | MOLT-4 leukemia 36.4%

C=C(C[n+]1ccccc1)[C@@H]1CC[C@]2(C(=O)OC)CC[C@]3(C)[C@H](CC[C@@H]4[C@@]5(C)CCC(=O)C(C)(C)[C@@H]5CC[C@]43C)[C@@H]12
inactive: SK-MEL-2 melanoma 89% | EKVX NSCLC 93.4% | SN12C renal 87.8% | UO-31 renal 86.4% | TK-10 renal 102% | ACHN renal 95.4% | CAKI-1 renal 83.5% | A498 renal 88.7% | CCRF-CEM leukemia 82.6% | MOLT-4 leukemia 78.9%

CCOC(=O)CC1CSC(N/N=C/c2ccc(O)cc2)=N1 (stereo not given)
inactive: SK-MEL-2 melanoma 95.1% | EKVX NSCLC 103% | SN12C renal 105% | UO-31 renal 89.7% | TK-10 renal 91.5% | ACHN renal 105% | CAKI-1 renal 94.6% | A498 renal 108% | CCRF-CEM leukemia 115% | MOLT-4 leukemia 107%

COc1cc(OC)cc(C(=O)Nc2cnc(Nc3ccc(N4CCOCC4)nc3)nc2Oc2ccc(C(F)(F)F)cc2)c1
inactive: SK-MEL-2 melanoma 94.6% | EKVX NSCLC 90.2% | SN12C renal 43.6% | UO-31 renal 58.1% | TK-10 renal 81.9% | ACHN renal 66.4% | CAKI-1 renal 59.7% | A498 renal 77.7% | CCRF-CEM leukemia 86% | MOLT-4 leukemia 80.7%

Cc1ccc(C2(C)NC(=O)N(CC(=O)Nc3cccc(C)c3)C2=O)cc1 (stereo not given)
inactive: SK-MEL-2 melanoma 84.9% | EKVX NSCLC 101% | SN12C renal 100% | UO-31 renal 82% | TK-10 renal 106% | ACHN renal 98.6% | CAKI-1 renal 112% | A498 renal 123% | CCRF-CEM leukemia 112% | MOLT-4 leukemia 80.4%

COc1ccc(NC(=O)CSc2oc(-c3ccccc3)nc2S(=O)(=O)c2ccc(Cl)cc2)c(OC)c1
inactive: SK-MEL-2 melanoma 66.4% | EKVX NSCLC 74.7% | SN12C renal 75.8% | UO-31 renal 61.6% | TK-10 renal 67.1% | ACHN renal 36.6% | CAKI-1 renal 86.1% | A498 renal 49.9% | CCRF-CEM leukemia 89.1% | MOLT-4 leukemia 73%

COc1ccc2c(c1)C(c1c[nH]c3ccccc13)(c1c[nH]c3ccccc13)CCO2
active: MOLT-4 leukemia 8.7%
inactive: SK-MEL-2 melanoma 43.6% | EKVX NSCLC 35% | SN12C renal 50.6% | UO-31 renal 26.1% | TK-10 renal 59.7% | ACHN renal 45% | CAKI-1 renal 44% | A498 renal 82.9% | CCRF-CEM leukemia 36.7%

O=C1NC(=O)C(=Cc2cc(-c3ccc(Cl)cc3)n(-c3ccccc3)n2)C(=O)N1
inactive: SK-MEL-2 melanoma 106% | EKVX NSCLC 91.6% | SN12C renal 92.5% | UO-31 renal 86.6% | TK-10 renal 88.3% | ACHN renal 95.2% | CAKI-1 renal 92.8% | A498 renal 93.5% | CCRF-CEM leukemia 92.7% | MOLT-4 leukemia 92.4%
